Assay outcomes as filed in PubChem.
A selection: hits, their analogues and other compounds. The true share with any hit is near 2%.
GALR2 ag: GALR2 receptor agonists, primary screen, cell-based | Galanin receptor type 2 (Homo sapiens), O43603 | GALR2-expressing cells, agonist activation read-out | activation, % (concentration not given with the values) | 140,000 tested, 0.48% active; in the data active = activation above about 5%, passing the limit was not always enough;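 note: 0% = vehicle buffer wells and 100% = reference agonist at full effect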
PLAP activator: PLAP enzyme activators, biochemical, luminescence, HTS. Alkaline phosphatase, placental type (Homo sapiens), P05187. purified PLAP enzyme, luminescent substrate read-out; active compounds read high. activation fold at 20 µM. 96,000 tested, 1.2% active. AID 696, 2007; in the data active = activation fold above about 2
GALR2 antag: GALR2 antagonists in receptor-expressing cells, primary screen; Galanin receptor type 2 (Homo sapiens), O43603; antagonist mode; inhibition, % at 4 µM; 140,000 tested, 0.39% active; AID 828, 2007; in the data active = inhibition above about 27%;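 note: cells stimulated with galanin 1-16 at roughly its EC80; 0% = agonist challenge control and 100% = basal control without agonist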
S1P2 antag: human S1P2 receptor antagonists, primary screen, cell-based | cell-based S1P2 antagonist assay, inhibition at 5 uM | 97,000 tested, 0.21% active | inhibition, % at 5 µM | Sphingosine 1-phosphate receptor 2 (Homo sapiens), O95136; in the data active = inhibition above about 45%;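 note: CRE beta-lactamase reporter cells expressing human S1P2 stimulated with S1P; 0% = agonist at EC80 alone and 100% = agonist plus reference antagonist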
Target sequence (O95136 whole entry, looked up): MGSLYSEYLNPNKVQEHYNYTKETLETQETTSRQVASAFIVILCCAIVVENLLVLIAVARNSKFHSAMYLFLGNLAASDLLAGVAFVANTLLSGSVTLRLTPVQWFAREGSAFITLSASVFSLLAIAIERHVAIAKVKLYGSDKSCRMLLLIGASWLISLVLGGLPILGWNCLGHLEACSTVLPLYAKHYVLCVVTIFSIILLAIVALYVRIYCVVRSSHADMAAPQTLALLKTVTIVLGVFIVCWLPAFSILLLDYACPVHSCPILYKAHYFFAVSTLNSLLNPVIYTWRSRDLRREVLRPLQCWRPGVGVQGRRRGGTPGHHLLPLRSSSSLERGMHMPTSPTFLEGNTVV
S1P2 agonist: S1P2 receptor agonists, primary screen, cell-based. Sphingosine 1-phosphate receptor 2 (Homo sapiens), O95136. S1P2-expressing cell line, agonist reporter read-out. activation, % at 4.5 µM. 97,000 tested, 0.46% active. AID 729, 2007; in the data active = activation above about 16%;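 note: 0% = vehicle low control and 100% = maximal reference agonist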
Starred values were filed as active, the others as inactive; . = no result shown.

SMILES	GALR2 ag	PLAP activator	GALR2 antag	S1P2 antag	S1P2 agonist
COc1ccc(C2C(C#N)=C(N)Oc3n[nH]c(C)c32)cc1Cn1nnc2ccccc21 (configuration not stated)	-2	2*	4	12	-8
CCN(CC)C(=O)C(=O)N/N=C/c1ccc(Br)cc1	-1	1.3	1	7	-3
Cc1[nH]nc2c1C(c1ccccn1)N(c1ccc(Br)cc1)C2=O (configuration not stated)	0	1.6	9	-4	-4
O=C(/C=C/c1ccc(Cl)c([N+](=O)[O-])c1)Nc1cccc(NC(=O)c2ccco2)c1	-2	.	6	.	.
Cc1ccc(S(=O)(=O)N/N=C/c2cc(Br)c(C)o2)cc1	0	1.2	6	-7	27*
N#CC1=C(N)Nc2ncnn2C1c1ccc(F)cc1 (configuration not stated)	-2	.	9	.	.
O=C(CN1CCN(Cc2ccccc2F)C1=O)NCc1ccco1	-1	2*	-1	-11	-5
COC(=O)\C(C(C)=O)=C(/C=C/C=C/C=C/N(C)C)N(C)C	-2	1.5	-6	-12	-2
CCOc1cc(C(c2c(C)[nH][nH]c2=O)c2c(C)[nH][nH]c2=O)ccc1OS(=O)(=O)c1ccccc1	1	2.6*	-12	2	-2
Oc1ccc(-c2[nH]ncc2-c2ccc(Cl)cc2)c(O)c1	-1	1.6	1	-5	-1
Cc1[nH]c2ccc(-c3n[nH]c(=S)n3C)cc2c1C	-2	1.8	7	13	-5
CC(C)(C)OC(=O)N[C@@H](Cc1ccccc1)c1nnc(SCC(=O)O)o1	0	1	2	22	-8
COc1ccc(NC(=O)Cn2c(=O)n(CC(=O)NCc3ccco3)c(=O)c3ccccc32)cc1	-4	0.9	7	1	-5
Cc1cc(C)n2nc(S(=O)(=O)N(C)c3ccccc3)nc2n1	0	1	2	-5	52*
COc1ccc2nc(NCCCNC(=O)c3cc(OC)c(OC)c(OC)c3)c(C#N)cc2c1	1	2.4*	2	-21	3
Cc1cc(SCC#N)n2nc(C)c(-c3ccccc3)c2n1	-1	1.3	-6	-33	16*
Cc1ccc(C2CC(c3ccccc3)=NN2C(=O)CSc2nnc(-c3ccc(Cl)cc3)o2)o1 (configuration not stated)	-2	1	-4	16	-1
N#Cc1nn(-c2ccccc2)nc1N1CCCCC1	0	0.9	18	.	.
c1ccc2c(c1)[nH]c1c(N3CCSCC3)ncnc12	-1	.	32*	48*	-7
CCNC(=S)NNC(=O)c1ccccc1OC(F)F	-1	2.9*	8	5	-6
CCOC(=O)c1cc(CC)sc1NC(=O)c1cc(OC)c(OC)c(OC)c1	-1	1.2	-6	-69	16*
Cn1c(=O)[nH]c(=O)c2c1nc(N1CCN(c3cccc(Cl)c3)CC1)n2CCCc1ccccc1	0	0.8	-6	-11	-2
Oc1c(C(c2ccccc2)N2CCc3ccccc3C2)sc2ncnn12 (configuration not stated)	-1	.	14	30	-7
O=C(COC(=O)CCc1ccccc1)Nc1ncc(Cl)cc1Cl	-1	0.8	4	-1	-3
CN1CCN(C(c2ccc(F)cc2)c2nnnn2Cc2cccs2)CC1 (configuration not stated)	0	1.6	0	.	.
SMILES	GALR2 ag	PLAP activator	GALR2 antag	S1P2 antag	S1P2 agonist
CCC1Oc2ccc(C)cc2N(CC(=O)NCC2COc3ccccc3O2)C1=O (configuration not stated)	-2	1.5	0	10	-2
CC(=O)N1CCC2(CC1)C(C#N)=C(N)Oc1n[nH]c(CSc3ccc(C)cc3)c12	-2	2*	3	1	1
COC(=O)c1cc(OC)c(OC)cc1NC(=O)c1ccco1	0	1.5	-2	.	.
COc1ccc(OC)c(N2CC(O)=C(c3nc4ccccc4s3)C2=N)c1	-1	2*	5	15	-3
CC(=O)c1cccc(NS(=O)(=O)c2ccc(N/C=C\C(=O)c3ccc(C)cc3)cc2)c1	1	1.1	10	67*	-9
CCCCN(CCCNC(=O)c1ccc2nc(N3CCOCC3)sc2c1)Cc1ccccc1	-1	2.2*	-6	-8	1
COc1ccc(C/C(O)=C(\C#N)c2nc3ccccc3[nH]2)cc1OC	-2	2.7*	4	13	-2
COc1ccc(OC)c(C2=Nn3c(nnc3-c3cc(OC)c(OC)c(OC)c3)SC2)c1	1	1.4	13	-25	40*
CCc1cc2c(CN3CCN(CC)CC3)cc(=O)oc2cc1O	4.9*	1.4	3	13	4
CCCCCCC1CCC(C(=O)NC(CCSC)C(=O)NC(C(=O)OC)C(C)C)CC1 (configuration not stated)	-2	2.2*	-3	14	-4
C=C(C(=O)c1ccccc1)C(C)C(=C)C(=O)c1ccccc1	-2	.	18	.	.
CCOC(=O)Cc1nnc(Nc2ccc(C)cc2C)c2ccccc12	-1	.	-1	.	.
CCOC(=O)c1c(C)n(C)c2cc(-c3cccc(C(F)(F)F)c3)c(O)cc12	0	.	6	.	.
O=C(CSC1=NCCS1)Nc1ccnc2ccccc12	-2	1	35*	.	.
Cc1cc(Nc2ccc(Br)cc2F)n2nc(C)nc2n1	-1	.	1	.	.
N#CC(c1ccc(Cl)cc1)c1ccc2c(C(F)(F)F)cc(C(F)(F)F)nc2n1 (configuration not stated)	0	1.2	-10	69*	-5
Cc1ccc(NCc2nnc(SCC(=O)NCc3ccco3)n2CC2CCCO2)cc1Cl (configuration not stated)	0	1.6	-2	10	0
CC(=O)c1c(C)[nH]c(C(=O)OCC(=O)N2CCN(S(=O)(=O)c3ccc(C)cc3C)CC2)c1C	0	2*	2	16	-6
COc1ccc(CCNC(=O)c2cc(-c3ccc(C)c(C)c3O)n[nH]2)cc1OC	-3	2.1*	-1	-4	-2
CCOC(=O)c1sc2nc(C3CC3)cc(-c3ccc(OC)cc3)c2c1N	-1	0.9	-8	13	4
Cc1cc(C)n(CCc2nc3c4ccccc4n(CC#N)c(=O)n3n2)n1	0	1.1	-13	-24	29*
COc1ccc(NC(=O)c2cccc(F)c2)cc1Cl	-1	0.8	7	5	-3
Cc1oc2c(cc(NS(=O)(=O)c3cccs3)c3ccccc32)c1C(=O)OC(C)C	-1	.	-6	-16	-2
Cc1cc(=O)[nH]c(-n2[nH]c(C)cc2=O)n1	-2	2.2*	-6	15	-7
Cc1ccc(-c2nnn(CC(=O)Nc3ccccc3-c3ccccc3)n2)c(-n2cnnn2)c1	-2	1.1	14	-3	-8
SMILES	GALR2 ag	PLAP activator	GALR2 antag	S1P2 antag	S1P2 agonist
COc1cccc(CN2C(=O)Nc3ccccc3C(=O)N2C(C)(C)C)c1	0	1.1	-5	-6	3
CCC(=O)N1CCc2cc(S(=O)(=O)NC(Cc3ccccc3)C(=O)NC3CCCCC3C)ccc21 (configuration not stated)	-1	2.3*	-5	-8	-3
O=C(NCc1ccco1)c1ccccc1NS(=O)(=O)c1cccs1	-1	1.4	-3	4	-2
CC(=O)Oc1cc2oc(=O)cc(C)c2cc1OC(C)=O	6.0*	0.2	-2	-17	0
CCc1nc(SCC(=O)NNC(=O)C(C)C)c2ccccc2n1	-2	2*	11	1	-2
NC(=O)CCNC(=O)c1ccc(Cl)cc1	-2	0.9	-8	25	44*
